# A number with no mark means an inactive call. Records with an inconclusive call do not appear. A call without a number means that no potency is given here. Calls of active or inactive are those of the source. Unless noted, calls come from the whole dose curve.
# Tests used:
# [1] = qHTS assay to identify small molecule antagonists of the sonic hedgehog signaling (Shh) pathway (AID 1259369); note: nearly all actives have a fitted effect of over 45% in size; note: potency is the fitted concentration of half-maximal effect
# How it was run: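 For antagonist detection, the reporter line received test compounds together with conditioned medium, incubated 24hr at 37 C, 5% CO2, then luminescence was recorded following 30min room-temperature luciferase reagent incubation.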
# [2] = target: Estrogen receptor beta (Homo sapiens) (UniProt Q92731); test: qHTS assay to identify small molecule agonists of the estrogen receptor beta (ER-beta) signaling pathway (AID 1259377; active = well fitted activation curve with a large enough effect in the signal ratio in the repeat runs, not every such curve was filed as active; the % refers to the signal ratio)
# How it was run: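 HEK293T ER-beta-UAS-bla; 2% charcoal-stripped FBS; cells pre-incubated 6 hr, compound 16 hr, 37C/5% CO2; LiveBLAzer B/G FRET substrate 2 h RT; fluorescence intensity read.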
# [3] = target: Estrogen receptor beta (Homo sapiens) (UniProt Q92731); test: qHTS assay to identify small molecule antagonists of the estrogen receptor beta (ER-beta) signaling pathway (AID 1259378; active = well fitted inhibition curve with a large enough effect in the signal ratio in the repeat runs, not every such curve was filed as active; the % refers to the signal ratio)
# How it was run: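 ER-beta-UAS-bla HEK293T (GripTite) cells in 2% charcoal-stripped FBS medium were preincubated 6 hr at 37C, dosed with compound, then stimulated with 1 nM E2 (final) for 16 hr; beta-lactamase reporter read by B/G FRET fluorescence after 2 hr substrate loading.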
# [4] = qHTS assay to identify small molecule agonists of the androgen receptor (AR) signaling pathway in the presence of an antagonist - cell viability counter screen (AID 1259379; active = well fitted curve in the direction sought with a large enough effect in the repeat runs; an effect the other way counts as inactive or inconclusive;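 note: MDA-kb2 human breast cancer cells carrying an MMTV luciferase reporter; series mostly up to about 92 µM; nearly all actives have a fitted effect of over 25% in size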)
# How it was run: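 Seed MDA-kb2 at 3,000 cells/well; incubate 5 hr, 37C, 0% CO2. Add nilutamide to 3.0uM final, then pin compounds at 15 concentrations. Incubate 16 hr. Add CellTiter-Fluor at 15 hr, read fluorescence after 1 hr.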
# [5] = qHTS assay to identify small molecule antagonists of the estrogen receptor beta (ER-beta) signaling pathway - cell viability counter screen (AID 1259382; active = well fitted curve in the direction sought with a large enough effect in the repeat runs; an effect the other way counts as inactive or inconclusive; note: series mostly up to about 92 µM; nearly all actives have a fitted effect of over 55% in size)
# How it was run: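 In this multiplexed counter screen, cells were seeded at 2,000 per well in medium with 2% charcoal-stripped FBS and incubated 6 hr before compound and 1nM final E2 were added. Sixteen hours later, ATP-based luminescence reported viability.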
# [6] = qHTS assay to identify small molecule agonists or antagonists of the thyroid stimulating hormone receptor (TSHR) signaling pathway - wild type cell line counter screen (AID 1259384)
# How it was run: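 Wild-type HEK293 cells were plated 18 h at 37 C/5% CO2, pin-dosed with compound plus Ro20-1724 medium, held 30 min at room temperature, then given cAMP-d2 and anti-cAMP-cryptate; fluorescence was read after 1 h. Fifteen concentrations, triplicate.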
# [7] = target: Thyrotropin receptor (Homo sapiens) (UniProt P16473); test: qHTS assay to identify small molecule antagonists of the thyroid stimulating hormone receptor (TSHR) signaling pathway (AID 1259385); note: nearly all actives have a fitted effect of over 20% in size
# How it was run: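 TSHR-HEK293 cells were plated and held 18 h at 37C/5% CO2, then given compound plus Ro20-1724 and stimulated with TSH at 1.5 ng/mL final. After 30 min at room temperature, cAMP was detected with cAMP-d2/anti-cAMP-cryptate (1 h) by fluorescence.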
# [8] = qHTS assay to identify small molecule agonists of the estrogen receptor beta (ER-beta) signaling pathway - cell viability counter screen (AID 1259380; active = well fitted curve in the direction sought with a large enough effect in the repeat runs; an effect the other way counts as inactive or inconclusive; note: nearly all actives have a fitted effect of over 30% in size)
# How it was run: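 CellTiter-Glo read, 30 min RT, same wells as bla assay; cells ER-beta-UAS-bla HEK293T; 16 hr compound, 37C; medium 2% charcoal-stripped FBS.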
# [9] = target: Androgen receptor (Homo sapiens) (UniProt P10275); test: qHTS assay to identify small molecule agonists of the androgen receptor (AR) signaling pathway in the presence of an antagonist (AID 1259381); note: nearly all actives have a fitted effect of over 15% in size; note: potency is the fitted concentration of half-maximal effect
# How it was run: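 Test compounds at 15 concentrations were incubated for 16hr with MDA-kb2 reporter cells in presence of 3.0uM nilutamide (final). Signal: ONE-Glo luciferase luminescence.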
# [10] = target: Estrogen receptor (Homo sapiens) (UniProt P03372); test: qHTS assay to identify small molecule agonists of the estrogen receptor alpha (ER-alpha) signaling pathway in the presence of an antagonist (AID 1259383); note: nearly all actives have a fitted effect of over 15% in size; note: potency is the fitted concentration of half-maximal effect; for activation: top concentration of the series differs between compounds
# How it was run: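 Stably transfected VM7Luc4E2 reporter cells, kept 5 days in charcoal-stripped serum, received ICI-182,780 at 10.0nM final before compound addition. Following 22hr incubation at 37C and 5% CO2, luciferase signal was read by luminescence.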
# Sequence of Estrogen receptor beta (Homo sapiens) (Q92731 whole entry, looked up): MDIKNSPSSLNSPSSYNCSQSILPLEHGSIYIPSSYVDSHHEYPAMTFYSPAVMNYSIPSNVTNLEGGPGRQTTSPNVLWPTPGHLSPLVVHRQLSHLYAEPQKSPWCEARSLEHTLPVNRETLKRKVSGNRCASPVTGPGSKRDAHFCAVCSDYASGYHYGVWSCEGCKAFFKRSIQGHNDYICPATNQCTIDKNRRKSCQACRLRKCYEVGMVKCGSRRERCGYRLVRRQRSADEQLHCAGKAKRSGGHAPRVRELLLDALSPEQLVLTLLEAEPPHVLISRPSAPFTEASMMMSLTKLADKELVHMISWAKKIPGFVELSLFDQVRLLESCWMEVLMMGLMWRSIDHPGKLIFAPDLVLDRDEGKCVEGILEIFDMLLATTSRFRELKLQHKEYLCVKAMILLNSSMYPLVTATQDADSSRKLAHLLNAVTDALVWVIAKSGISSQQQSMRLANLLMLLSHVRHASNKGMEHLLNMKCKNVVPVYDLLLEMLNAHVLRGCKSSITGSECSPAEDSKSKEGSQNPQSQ
# Sequence of Thyrotropin receptor (Homo sapiens) (P16473 whole entry, looked up): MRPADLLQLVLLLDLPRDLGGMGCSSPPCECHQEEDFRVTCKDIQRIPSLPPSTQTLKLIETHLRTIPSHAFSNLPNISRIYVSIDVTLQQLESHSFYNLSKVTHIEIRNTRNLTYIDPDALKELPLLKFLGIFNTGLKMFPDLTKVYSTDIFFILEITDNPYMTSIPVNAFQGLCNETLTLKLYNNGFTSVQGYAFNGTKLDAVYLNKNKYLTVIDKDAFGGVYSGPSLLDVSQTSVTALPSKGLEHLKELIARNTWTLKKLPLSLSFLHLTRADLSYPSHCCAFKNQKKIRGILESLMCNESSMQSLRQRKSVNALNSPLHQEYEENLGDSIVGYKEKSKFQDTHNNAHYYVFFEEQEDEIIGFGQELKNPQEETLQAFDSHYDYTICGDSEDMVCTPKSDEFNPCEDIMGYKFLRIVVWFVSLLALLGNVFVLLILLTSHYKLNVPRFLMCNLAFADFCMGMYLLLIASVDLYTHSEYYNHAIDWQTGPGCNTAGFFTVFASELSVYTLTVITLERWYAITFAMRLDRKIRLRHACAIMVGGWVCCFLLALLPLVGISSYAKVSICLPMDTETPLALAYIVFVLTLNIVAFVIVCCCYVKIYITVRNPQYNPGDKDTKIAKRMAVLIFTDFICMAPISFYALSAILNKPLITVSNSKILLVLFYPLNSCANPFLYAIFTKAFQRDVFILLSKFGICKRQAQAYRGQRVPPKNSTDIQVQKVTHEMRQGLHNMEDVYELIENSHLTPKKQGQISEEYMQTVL
# Sequence of Estrogen receptor (Homo sapiens) (P03372 whole entry, looked up): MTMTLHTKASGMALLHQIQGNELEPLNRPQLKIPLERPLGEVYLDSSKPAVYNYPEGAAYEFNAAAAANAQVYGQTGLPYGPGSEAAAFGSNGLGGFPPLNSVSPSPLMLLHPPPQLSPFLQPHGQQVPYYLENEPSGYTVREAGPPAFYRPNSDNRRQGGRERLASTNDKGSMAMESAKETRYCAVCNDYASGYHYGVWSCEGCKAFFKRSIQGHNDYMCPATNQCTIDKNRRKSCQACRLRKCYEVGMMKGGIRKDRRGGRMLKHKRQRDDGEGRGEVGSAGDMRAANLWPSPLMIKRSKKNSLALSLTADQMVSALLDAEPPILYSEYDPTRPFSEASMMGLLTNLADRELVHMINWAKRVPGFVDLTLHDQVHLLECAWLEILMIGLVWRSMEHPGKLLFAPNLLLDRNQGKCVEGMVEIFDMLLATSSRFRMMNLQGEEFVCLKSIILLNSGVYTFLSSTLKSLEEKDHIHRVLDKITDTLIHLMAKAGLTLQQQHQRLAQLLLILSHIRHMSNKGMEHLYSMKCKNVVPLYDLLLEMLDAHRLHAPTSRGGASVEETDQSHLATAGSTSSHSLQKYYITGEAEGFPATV
# Sequence of Androgen receptor (Homo sapiens) (P10275 whole entry, looked up): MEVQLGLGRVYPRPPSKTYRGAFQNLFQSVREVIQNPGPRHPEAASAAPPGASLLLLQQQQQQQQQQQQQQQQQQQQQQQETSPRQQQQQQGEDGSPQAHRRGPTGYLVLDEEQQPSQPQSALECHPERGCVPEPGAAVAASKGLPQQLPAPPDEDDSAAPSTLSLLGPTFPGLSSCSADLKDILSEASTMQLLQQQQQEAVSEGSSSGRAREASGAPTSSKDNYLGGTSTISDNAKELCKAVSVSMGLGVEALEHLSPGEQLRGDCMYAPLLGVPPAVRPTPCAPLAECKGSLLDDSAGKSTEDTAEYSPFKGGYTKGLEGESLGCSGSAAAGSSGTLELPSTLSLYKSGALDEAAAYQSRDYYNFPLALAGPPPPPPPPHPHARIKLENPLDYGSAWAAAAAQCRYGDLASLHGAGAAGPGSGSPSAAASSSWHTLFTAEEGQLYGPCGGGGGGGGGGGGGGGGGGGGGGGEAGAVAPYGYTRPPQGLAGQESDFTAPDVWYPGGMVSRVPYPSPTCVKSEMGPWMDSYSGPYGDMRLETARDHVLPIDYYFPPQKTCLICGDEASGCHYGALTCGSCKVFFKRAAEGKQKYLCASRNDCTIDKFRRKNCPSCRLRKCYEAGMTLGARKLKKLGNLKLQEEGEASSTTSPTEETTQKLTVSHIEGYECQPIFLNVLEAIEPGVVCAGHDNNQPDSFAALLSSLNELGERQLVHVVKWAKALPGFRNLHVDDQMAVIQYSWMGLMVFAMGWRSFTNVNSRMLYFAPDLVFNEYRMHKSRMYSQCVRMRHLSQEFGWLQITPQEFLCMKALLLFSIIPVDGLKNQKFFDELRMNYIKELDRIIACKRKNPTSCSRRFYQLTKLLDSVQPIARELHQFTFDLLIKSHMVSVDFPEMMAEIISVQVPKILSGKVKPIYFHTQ
SMILES,Potency [1],outcome [2],Potency [3],Potency [4],Potency [5],Potency [6],Potency [7],Potency [8],Potency [9],Potency [10]
CN1C[C@@H](NS(=O)(=O)N(C)C)C[C@@H]2c3cccc4c3c(cn4C)C[C@H]21,inactive,inactive,inactive,inactive,inactive,inactive,inactive,,,
CCC(=O)c1ccccc1,inactive,,inactive,inactive,inactive,inactive,inactive,inactive,inactive,
Fc1cc(Br)ccc1CBr,inactive,,inactive,inactive,,inactive,inactive,inactive,inactive,inactive
C[C@]12CC[C@H]3[C@@H](CCC4=CC(=O)CC[C@@]43C)[C@@H]1CC[C@@H]2C(=O)O,inactive,inactive,,inactive,inactive,inactive,inactive,inactive,inactive,inactive
CNC(=O)O/N=C(\C)SC,inactive,inactive,inactive,inactive,inactive,inactive,inactive,,,
C#C[C@]1(O)C=C[C@H]2[C@@H]3CCC4=CC(=O)CC[C@@H]4[C@H]3CC[C@@]21CC,15 µM (active),inactive,,inactive,inactive,inactive,inactive,,0.133 µM (active),3.35 µM (active)
CSc1ccc(C(=O)C(C)(C)N2CCOCC2)cc1,inactive,inactive,,inactive,inactive,,,inactive,,
CCN(CC)CCOC(=O)C(C)(c1ccccc1)c1ccccc1,inactive,inactive,,inactive,,inactive,inactive,inactive,,
COc1cc(OC)nc(NC(=O)NS(=O)(=O)c2ncccc2C(=O)N(C)C)n1,inactive,,inactive,inactive,inactive,inactive,inactive,inactive,,inactive
Cc1cccc(C#N)c1,inactive,,inactive,inactive,inactive,inactive,inactive,inactive,,inactive
CNC(=O)Oc1c(C(C)(C)C)cc(C)cc1C(C)(C)C,inactive,,inactive,inactive,,inactive,inactive,inactive,inactive,
CC(=O)[C@H]1CC[C@H]2[C@@H]3CC[C@H]4C[C@H](O)CC[C@]4(C)[C@H]3C(=O)C[C@]12C,inactive,inactive,inactive,inactive,inactive,,,,,inactive
Cc1cc(C)c(C(=O)P(=O)(C(=O)c2c(C)cc(C)cc2C)c2ccccc2)c(C)c1,inactive,inactive,,inactive,inactive,inactive,inactive,inactive,,inactive
CNNC,inactive,,inactive,inactive,inactive,,,inactive,,inactive
N#Cc1ccncc1,inactive,,inactive,inactive,inactive,,,inactive,,inactive
O=NN1CCN(N=O)CC1,inactive,,inactive,inactive,inactive,inactive,inactive,inactive,,inactive
CC1CN1P(=O)(N1CC1C)N1CC1C (stereo not given),inactive,,inactive,inactive,,,,inactive,,
CC(C)CC#N,inactive,inactive,,inactive,inactive,inactive,inactive,inactive,inactive,
CCCCOP(=O)(O)OCCCC,inactive,,inactive,inactive,inactive,inactive,inactive,inactive,inactive,
CCCCCCI,inactive,,inactive,inactive,inactive,,,inactive,inactive,inactive
CC(C)(C)OC(=O)c1ncn2c1[C@@H]1CCCN1C(=O)c1c(Br)cccc1-2,inactive,inactive,inactive,,inactive,inactive,inactive,,,
C[N+](C)=CCl,inactive,inactive,,inactive,inactive,inactive,inactive,inactive,,inactive
NC(=S)C(N)=S,inactive,,inactive,inactive,inactive,,,inactive,,
Nc1cnn(-c2ccccc2)c(=O)c1Cl,inactive,,inactive,inactive,inactive,inactive,inactive,inactive,,inactive
Clc1cccc(N2CCNCC2)c1,inactive,inactive,inactive,inactive,inactive,inactive,inactive,,,inactive
CCOc1nc(C(Cl)(Cl)Cl)ns1,inactive,inactive,inactive,inactive,inactive,inactive,inactive,,,inactive

# From PubChem BioAssay (Tox21)
